Calls of active or inactive are those of the source.
Tests used:
[1] = binders of probe aFSTL3 on microarray, primary screen, stem cell growth factor project, biochemical, small-molecule microarray, fluorescence 635/667 (AID 1064); conditions: higher = more signal;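 also: measures binding of the biotinylated anti-FSTL3 antibody to printed compounds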
[2] = binders from COS7 lysate, DM2A8 probe, primary screen, torsin A project, cell lysate, small-molecule microarray, fluorescence 635/667 (AID 1065); conditions: higher = more signal, COS7 lysate expressing mutant human TOR1A
[3] = binders of probe aFGF2 on microarray, primary screen, stem cell growth factor project, biochemical, small-molecule microarray, fluorescence 635/667 (AID 1067); conditions: higher = more signal;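 also: measures binding of biotinylated aFGF2 protein to printed compounds on slides; z-score merges feature fluorescence and signal-to-noise across triplicate slides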
[4] = binders of probe aFGF10 on microarray, primary screen, stem cell growth factor project, biochemical, small-molecule microarray, fluorescence 635/667 (AID 1071); conditions: higher = more signal;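 also: score merges 667 nm spot intensity and signal to noise from triplicate slides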
[5] = target: Neurogenic locus notch homolog protein 2 (Homo sapiens) (UniProt Q04721); test: Notch2 binders on small-molecule microarrays, primary screen, biochemical, small-molecule microarray, 635 nm fluorescence, stem cell growth factors (AID 1073); conditions: Notch2 binding, higher = more signal
[6] = target: Pro-neuregulin-1, membrane-bound isoform (Homo sapiens) (UniProt Q02297); test: NRG1 binders on small-molecule microarrays, primary screen, psychiatric disease protein project, biochemical, small-molecule microarray, fluorescence 635/667 (AID 1075); conditions: NRG1 binding, 635 nm fluorescence, higher = more signal;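 also: score combines 667 nm spot fluorescence with signal to noise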
Sequence of Pro-neuregulin-1, membrane-bound isoform (Homo sapiens) (Q02297 whole entry, looked up, the tested form may be a part, canonical isoform): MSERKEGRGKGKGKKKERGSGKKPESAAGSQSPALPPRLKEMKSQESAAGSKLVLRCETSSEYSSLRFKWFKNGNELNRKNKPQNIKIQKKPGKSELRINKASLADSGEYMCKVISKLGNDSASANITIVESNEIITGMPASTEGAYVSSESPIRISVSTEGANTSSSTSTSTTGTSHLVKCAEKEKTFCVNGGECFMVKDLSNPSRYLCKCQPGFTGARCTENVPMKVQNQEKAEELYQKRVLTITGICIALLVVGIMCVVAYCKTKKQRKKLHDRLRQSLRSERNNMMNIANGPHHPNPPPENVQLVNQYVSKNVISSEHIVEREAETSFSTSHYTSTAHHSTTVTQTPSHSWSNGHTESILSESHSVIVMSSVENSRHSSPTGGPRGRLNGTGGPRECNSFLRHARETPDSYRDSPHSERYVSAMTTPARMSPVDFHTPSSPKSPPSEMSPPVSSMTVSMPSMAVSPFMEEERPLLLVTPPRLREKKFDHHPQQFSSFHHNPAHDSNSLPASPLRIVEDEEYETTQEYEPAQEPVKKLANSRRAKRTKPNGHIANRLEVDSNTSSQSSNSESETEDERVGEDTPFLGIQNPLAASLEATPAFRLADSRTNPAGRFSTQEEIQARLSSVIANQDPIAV

[7] = test system: Neuregulin-1 EGF-like domain; test: binders of neuregulin-1 EGF-like domain, primary screen, biochemical, small-molecule microarray, 635 nm fluorescence (AID 1081); conditions: small-molecule microarray binding, higher = more signal;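 also: binding of the protein to compounds printed on small-molecule microarray slides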
[8] = FRG1 promoter luciferase signal modulators, primary screen, FRG1 inhibition for FSHD, cell-based, C2C12 myotubes, firefly/Renilla luciferase, luminescence (AID 1084); conditions: higher = more signal, called active from +8 up or from −8 down
[9] = binders of probe aFST on microarray, primary screen, stem cell growth factor project, biochemical, small-molecule microarray, fluorescence 635/667 (AID 1086); conditions: higher = more signal;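 also: score merges 667 nm fluorescence with signal-to-noise of each printed compound spot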
[10] = binders of probe aHhip on microarray, primary screen, stem cell growth factor project, biochemical, small-molecule microarray, fluorescence 635/667 (AID 1087); conditions: higher = more signal;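 also: score merges spot fluorescence at 667nm with spot signal to noise ratio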
[11] = test system: PRMT1 (protein arginine N-methyltransferase 1); test: PRMT1 binders on small-molecule microarrays, primary screen, biochemical, small-molecule microarray, 635 nm fluorescence (AID 1088); conditions: small-molecule microarray binding, higher = more signal;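 also: binding of Prmt1 protein to compounds spotted on small-molecule microarray slides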
[12] = yeast growth modulation, basal conditions, primary screen, YJM789 clinical isolate, OD600, 24 h (AID 1089);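 also: growth of clinical yeast isolate S. cerevisiae YJM 789 seeded 1000 cells per well; test concentration not given here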; conditions: S. cerevisiae YJM789 growth, higher = more signal, called active from +8 up or from −8 down
[13] = fission yeast growth modulation, primary screen, strain 972, OD600, 24 h, no modulator (AID 1090);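 also: basal condition with compound alone and no growth modifier present; test concentration not given here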; conditions: S. pombe 972 growth, higher = more signal, called active from +8 up or from −8 down
[14] = S. cerevisiae growth modulation with rapamycin, primary screen, strain BY4716, OD600, 96 h (AID 1091); conditions: higher = more signal, called active from +8 up or from −8 down; also: test concentration not given here
[15] = target: Torsin-1A-interacting protein 2 (Homo sapiens) (UniProt Q8NFQ8); test: LULL1 binders on small-molecule microarray, primary screen, cell lysate, human LULL1 lysate, 635/667 nm fluorescence (AID 1092); conditions: hLULL1 lysate binding, 635 nm fluorescence, higher = more signal;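 also: probe is lysate of COS7 cells overexpressing human LULL1; score merges per-feature 667 nm fluorescence with signal-to-noise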
Sequence of Torsin-1A-interacting protein 2 (Homo sapiens) (Q8NFQ8 whole entry, looked up): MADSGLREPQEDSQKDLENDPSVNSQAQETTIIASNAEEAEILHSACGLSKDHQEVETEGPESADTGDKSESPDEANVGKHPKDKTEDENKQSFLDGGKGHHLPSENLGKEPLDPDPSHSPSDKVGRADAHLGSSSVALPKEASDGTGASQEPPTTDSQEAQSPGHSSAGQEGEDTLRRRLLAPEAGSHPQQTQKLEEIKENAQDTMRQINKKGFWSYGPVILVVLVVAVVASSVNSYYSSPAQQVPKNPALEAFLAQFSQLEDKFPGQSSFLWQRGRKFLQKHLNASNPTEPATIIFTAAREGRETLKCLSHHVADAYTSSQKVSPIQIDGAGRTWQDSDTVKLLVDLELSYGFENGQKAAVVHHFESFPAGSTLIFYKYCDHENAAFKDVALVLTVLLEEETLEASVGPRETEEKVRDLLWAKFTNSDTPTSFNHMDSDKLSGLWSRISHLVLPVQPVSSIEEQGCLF

[16] = E. coli growth modulation, two-sided OD650, primary screen, E. coli filamentation project, strain DRC41, 24 h (AID 1093); conditions: OD650, 24 h, higher = more signal, called active from +8 up or from −8 down;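 also: MC1000 strain lacking acrAB efflux and sulA so SOS filamentation is blocked; test concentration not given here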
[17] = small-molecule microarray binders of probe aLefty2, primary screen, biochemical, biotinylated probe, 635/667 nm fluorescence (AID 1094); conditions: higher = more signal;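 also: score merges spot fluorescence near 667 nm with spot signal-to-noise ratio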
[18] = test system: Noggin (protein binding on small-molecule microarray); test: Noggin binders on small-molecule microarray, primary screen, biochemical, 635/667 nm fluorescence (AID 1095); conditions: 635 nm fluorescence, higher = more signal;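 also: score merges 667 nm feature fluorescence with signal to noise over triplicate slides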
[19] = target: Neurogenic locus notch homolog protein 3 (Homo sapiens) (UniProt Q9UM47); test: NOTCH3 binders on small-molecule microarray, primary screen, biochemical, 635/667 nm fluorescence (AID 1096); conditions: NOTCH3 binding, 635 nm fluorescence, higher = more signal
Sequence of Neurogenic locus notch homolog protein 3 (Homo sapiens) (Q9UM47 whole entry, looked up): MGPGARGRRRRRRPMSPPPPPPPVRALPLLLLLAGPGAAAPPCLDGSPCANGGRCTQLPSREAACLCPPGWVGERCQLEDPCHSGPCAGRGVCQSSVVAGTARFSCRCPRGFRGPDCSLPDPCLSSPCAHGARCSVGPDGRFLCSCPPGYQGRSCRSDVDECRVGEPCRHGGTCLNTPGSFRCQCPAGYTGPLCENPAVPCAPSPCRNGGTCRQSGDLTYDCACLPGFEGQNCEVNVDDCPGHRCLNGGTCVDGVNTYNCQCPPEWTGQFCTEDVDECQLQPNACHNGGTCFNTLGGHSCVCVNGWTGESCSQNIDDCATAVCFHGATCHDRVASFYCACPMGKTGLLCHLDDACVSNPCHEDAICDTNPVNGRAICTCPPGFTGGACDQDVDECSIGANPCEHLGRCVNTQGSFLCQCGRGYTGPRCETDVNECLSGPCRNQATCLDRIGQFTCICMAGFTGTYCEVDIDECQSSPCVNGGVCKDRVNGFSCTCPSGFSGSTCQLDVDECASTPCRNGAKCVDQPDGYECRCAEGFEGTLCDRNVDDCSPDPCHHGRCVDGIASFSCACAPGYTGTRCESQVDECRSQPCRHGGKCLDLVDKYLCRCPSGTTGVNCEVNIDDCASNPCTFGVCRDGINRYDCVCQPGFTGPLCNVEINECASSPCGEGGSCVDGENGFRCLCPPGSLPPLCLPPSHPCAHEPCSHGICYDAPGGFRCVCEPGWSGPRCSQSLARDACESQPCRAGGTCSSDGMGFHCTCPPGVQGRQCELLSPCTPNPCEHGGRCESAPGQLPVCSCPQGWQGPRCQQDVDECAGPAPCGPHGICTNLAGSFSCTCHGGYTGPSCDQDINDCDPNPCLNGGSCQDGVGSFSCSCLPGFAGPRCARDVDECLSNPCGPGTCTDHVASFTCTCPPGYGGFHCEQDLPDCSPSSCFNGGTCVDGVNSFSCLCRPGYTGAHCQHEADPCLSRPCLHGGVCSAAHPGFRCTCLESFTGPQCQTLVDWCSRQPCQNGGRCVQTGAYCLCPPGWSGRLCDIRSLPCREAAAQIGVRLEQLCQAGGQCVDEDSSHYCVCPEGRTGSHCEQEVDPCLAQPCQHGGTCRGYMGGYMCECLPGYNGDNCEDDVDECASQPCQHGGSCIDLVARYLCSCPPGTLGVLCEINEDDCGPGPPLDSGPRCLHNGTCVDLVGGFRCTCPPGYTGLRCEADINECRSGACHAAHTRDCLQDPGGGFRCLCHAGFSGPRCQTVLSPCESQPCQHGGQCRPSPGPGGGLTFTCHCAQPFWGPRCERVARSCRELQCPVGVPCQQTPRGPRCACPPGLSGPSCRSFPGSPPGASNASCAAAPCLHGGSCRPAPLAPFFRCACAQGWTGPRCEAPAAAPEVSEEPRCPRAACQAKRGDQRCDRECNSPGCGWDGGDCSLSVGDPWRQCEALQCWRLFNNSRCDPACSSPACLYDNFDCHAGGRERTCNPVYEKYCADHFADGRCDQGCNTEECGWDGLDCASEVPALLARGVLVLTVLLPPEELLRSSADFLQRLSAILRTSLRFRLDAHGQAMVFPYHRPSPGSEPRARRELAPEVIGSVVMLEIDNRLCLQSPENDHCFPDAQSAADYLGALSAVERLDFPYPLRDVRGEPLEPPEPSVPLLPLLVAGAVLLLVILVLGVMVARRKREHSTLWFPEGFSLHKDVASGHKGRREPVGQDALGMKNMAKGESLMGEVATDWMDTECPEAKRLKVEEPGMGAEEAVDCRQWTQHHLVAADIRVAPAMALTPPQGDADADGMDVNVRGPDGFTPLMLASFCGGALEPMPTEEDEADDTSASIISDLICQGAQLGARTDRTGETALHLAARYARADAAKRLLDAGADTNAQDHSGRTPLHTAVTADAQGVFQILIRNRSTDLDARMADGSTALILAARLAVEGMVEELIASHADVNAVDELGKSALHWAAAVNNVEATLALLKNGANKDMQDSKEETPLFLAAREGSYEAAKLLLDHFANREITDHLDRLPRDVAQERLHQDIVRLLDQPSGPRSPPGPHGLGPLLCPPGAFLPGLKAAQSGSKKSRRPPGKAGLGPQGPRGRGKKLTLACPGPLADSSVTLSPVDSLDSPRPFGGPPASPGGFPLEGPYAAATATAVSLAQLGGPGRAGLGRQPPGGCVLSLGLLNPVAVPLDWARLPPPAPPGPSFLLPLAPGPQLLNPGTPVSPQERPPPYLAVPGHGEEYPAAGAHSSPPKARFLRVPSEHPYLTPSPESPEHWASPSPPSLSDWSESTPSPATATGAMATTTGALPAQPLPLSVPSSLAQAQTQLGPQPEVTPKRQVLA

[20] = small-molecule microarray binders of probe aEGFR, primary screen, biochemical, biotinylated probe, 635/667 nm fluorescence (AID 1097); conditions: higher = more signal;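 also: probe is a biotinylated anti-EGFR antibody binding compounds printed on slides; score combines fluorescence near 667 nm and signal to noise of each spot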

| Compound | composite z-score [1] | composite z-score [2] | composite z-score [3] | composite z-score [4] | composite z-score [5] | composite z-score [6] | composite z-score [7] | z-score [8] | composite z-score [9] | composite z-score [10] | composite z-score [11] | z-score [12] | z-score [13] | z-score [14] | composite z-score [15] | z-score [16] | composite z-score [17] | composite z-score [18] | composite z-score [19] | composite z-score [20] |
| --- | --- | --- | --- | --- | --- | --- | --- | --- | --- | --- | --- | --- | --- | --- | --- | --- | --- | --- | --- | --- |
| CCCCC(=C=CC[C@H](O)c1cccc(OCCO)c1)C[C@H](O)c1cc(Cl)cc(Cl)c1O | -0.288 | -0.027 | -0.0376 | 0.526 | -0.107 | 0.665 | 0.616 | -1.64 (inactive) | 0.137 | -0.197 | 1.53 | 0.59 (inactive) | -1.71 (inactive) | 0.102 (inactive) | 1.81 | 0.206 (inactive) | 0.206 | 0.999 | 0.883 | -0.112 |
| CCCCCN1CC=CC23O[C@@H]4/C=C\CCCOC(=O)C4[C@H]2C(=O)N(CCO)[C@@H]3C1=O (stereo not given in full) | 0.0382 | 0.351 | -0.133 | -0.148 | -0.326 | 0.913 | 1.5 | -0.345 (inactive) | -0.345 | -0.223 | -0.0525 | -0.402 (inactive) | -1.15 (inactive) | -1.46 (inactive) | 3.42 | 3.22 (inactive) | -0.134 | 0.486 | -0.285 | -0.0987 |
| C=CCOC(=O)[C@H]1[C@@H]2C(=O)O[C@@H](c3ccccc3)[C@@H](c3ccccc3)N2[C@@H](c2ccc(OCCOC(=O)[C@H]3C[C@H]4C(=O)NCC(=O)N4[C@H]3c3ccc(O)cc3)cc2)[C@]12C(=O)Nc1ccccc12 | 0.924 | 0.933 | -0.0355 | 0.738 | 1.2 | 1.57 | 1.33 | 0.575 (inactive) | 0.389 | 0.49 | 1.48 | 1.71 (inactive) | 1.61 (inactive) | 4.1 (inactive) | 2.58 | -0.0665 (inactive) | 0.0337 | 1.22 | 1.09 | 0.0656 |
| C=C(/C=C\CNS(=O)(=O)c1ccc(C)cc1)[C@H](O)[C@H]1CCCN1S(=O)(=O)c1ccccc1[N+](=O)[O-] | -0.0107 | 0.014 | -0.114 | 0.108 | 0.361 | 0.618 | 0.577 | -4.49 (inactive) | -0.105 | 0.0373 | -0.196 | 1.89 (inactive) | 1.09 (inactive) | 35.1 (active) | 0.782 | 0.753 (inactive) | -0.139 | 0.177 | 0.221 | -0.0567 |
| COC(=O)[C@@]1(Cc2ccc(F)cc2)[C@@H]2C(=CC(=O)[C@H]2CC(=O)C(=O)N2CCCC2)CN1C(=O)c1ccccc1 | 1 | 1.61 | 0.575 | 0.866 | 1.58 | 1.81 | 1.33 | 1.48 (inactive) | 2.02 | 0.655 | 1.55 | -0.403 (inactive) | 0.0239 (inactive) | 0.413 (inactive) | 3.6 | -0.074 (inactive) | 1.34 | 1.32 | 1.13 | 1.08 |
| COC(=O)[C@@]1(Cc2ccccc2)[C@H]2c3cc(C(=O)N(C)C)n(Cc4ccc(Cl)c(C(F)(F)F)c4)c3C[C@H]2CN1C(=O)c1ccccc1 | 0.0539 | 0.277 | 0.372 | 1.09 | 1.61 | 1.35 | 1.18 | -3.33 (inactive) | 1.51 | 0.26 | 0.813 | 1.01 (inactive) | 1.45 (inactive) | 3.56 (inactive) | 2.74 | -1.12 (inactive) | 0.146 | 1.59 | 1.01 | 0.0926 |
| C=C(COC)C(=O)CC[C@H](OC(C)=O)c1ccccc1OCCO | -0.0661 | 0.697 | -0.167 | 0.484 | -0.987 | -0.493 | 0.355 | -0.0831 (inactive) | -0.215 | -0.0994 | 1.39 | 0.556 (inactive) | -2.58 (inactive) | -0.401 (inactive) | -0.323 | 1.32 (inactive) | -0.166 | 0.985 | 0.367 | -0.262 |
| COc1ccc(C(O)C2C=CC3C(=O)N(c4ccccc4)C(=O)C3N2Nc2ccccc2F)c2ccccc12 (stereo not given) | 1.24 | 1.08 | 0.433 | 1.14 | 1.72 | 1.79 | 1.23 | 1.25 (inactive) | 1.89 | -0.233 | 1.55 | -0.466 (inactive) | -0.0101 (inactive) | 0.257 (inactive) | 3.33 | -0.0841 (inactive) | 0.582 | 0.117 | 1.05 | 0.697 |

Source: PubChem BioAssay
